Source: PubChem BioAssay (several laboratories)
rCAG RNA binder – binders of r(CAG) RNA repeats, primary screen, biochemical, fluorescence. AID 651821, 2012. r(CAG) RNA repeat, TO-PRO-1 dye displacement fluorescence. actives 1.3% (n = 370,000). inhibition, % at 3 µM;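 active = inhibition above the plate cutoff, the mean of all test compounds on that plate plus 3 SD, cut at about 35% in these data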;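 note: 0% = DMSO alone and 100% = 100 µM mitoxantrone as full dye displacement; higher means more dye released from RNA so lower well fluorescence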
NR3A LBD binder – binders of NR3A ligand-binding domain, primary screen, biophysical, differential scanning fluorimetry, uHTS. Glutamate receptor ionotropic, NMDA 3A (GRIN3A) ligand-binding domain. NR3A LBD differential scanning fluorimetry, Tm shift; 0% = protein alone, 100% = glycine-bound protein. Tm shift relative to glycine control, % at 25 µM. actives 2.5% (n = 340,000). AID 1259313, 2017;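 active = melting temperature shift of at least 10% of the positive control shift, at one fixed dose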
FAS TE block – FAS thioesterase domain inhibitors, primary screen, biochemical, fluorescence intensity, uHTS; actives 0.67% (n = 360,000); recombinant FAS-TE, OMFH fluorogenic substrate, fluorescence endpoint; AID 602261, 2012; Fatty acid synthase (Homo sapiens), P49327; inhibition, % at 15 µM;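 active = compounds whose normalised, plate-corrected inhibition of enzyme fluorescence in the single-dose primary screen is 50% or more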;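 note: 0% = DMSO with enzyme and 100% = substrate without enzyme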
NadD inh – inhibitors of S. aureus NadD, primary screen, biochemical, colorimetric, uHTS; Nicotinate-nucleotide adenylyltransferase NadD (Staphylococcus aureus N315); purified NadD enzyme, colorimetric absorbance read-out; inhibition, % at 20 µM; actives 0.78% (n = 360,000); in the data active = inhibition above about 26%
NadD inh conf – inhibitors of S. aureus NadD, confirmation, biochemical, colorimetric, single concentration; shares compounds with NadD inh; purified S. aureus NadD, colorimetric enzyme assay; inhibition, % at 20 µM; actives 13% (n = 2,000); in the data active = inhibition mostly above about 42%, no sharp cut-off; inactive = mostly below about 42%
rCAG binder conf – small molecules binding CAG repeat RNA – biochemical, fluorescence, confirmation. shares compounds with rCAG RNA binder. r(CAG) RNA repeat, TO-PRO-1 dye displacement fluorescence. inhibition, % at 3 µM. actives 70% (n = 4,300);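 active = inhibition above a per-plate cutoff, the mean inhibition of sample wells plus 3 SD, cut at about 35% in these data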;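 note: loss of TO-PRO-1 fluorescence as compound displaces dye from 1x1 AA loop RNA; 0% = DMSO only wells and 100% = 100 µM mitoxantrone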
dCAG dye counter – displacement of TO-PRO-1 from CAG DNA duplex, counter-screen for rCAG RNA repeat binder project, biochemical, fluorescence, TO-PRO-1 dye, d(CAG) DNA oligo; shares compounds with rCAG RNA binder; d(CAG) DNA oligo TO-PRO-1 dye displacement; inhibition, % at 3 µM; actives 94% (n = 4,300);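 active = inhibition above its plate's cutoff, the mean test-well inhibition plus 3 SD, cut at about 4.8% in these data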;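 note: 0% = DNA dye mix with DMSO and 100% = 100 µM mitoxantrone; hits displace the dye from DNA and so lower well fluorescence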
Active calls of the source: *; . = no result shown. This is a sample that favours compounds with a hit; in the whole collection about 4.3% have one here.

SMILES	rCAG RNA binder	NR3A LBD binder	FAS TE block	NadD inh	NadD inh conf	rCAG binder conf	dCAG dye counter
CCOC(=O)c1ccc(Nc2nc(C)cc(C)n2)cc1	-0.6	0.0	-2.5	-7.7	.	.	.
Cc1[nH]n(-c2ccc(Br)cc2)c(=O)c1C=Nc1ccc(S(=O)(=O)Nc2nccs2)cc1	54.0*	26.7*	10.0	42.0*	40.1	80.7*	46.9*
COc1ccc(O)c(C(=O)c2cc(SCC(=O)O)c3nc4sc5c(c4c(=O)n3c2)CCCC5)c1	41.8*	3.7	39.3	45.8*	36.2	89.2*	62.8*
CCOC(=O)c1c(-c2ccccc2)csc1NC(=O)/C(C#N)=C\c1ccc(O)c(OC)c1	48.6*	17.7*	14.3	34.6*	23.6	63.7*	36.3*
COc1ccccc1/C=C/C=C1N=C(/C=C/c2ccc(Cl)cc2)OC/1=O	54.4*	-1.4	0.2	31.9*	-2.6	37.4*	10.1*
CC1=NN(c2ccc(C)c(C)c2)C(=O)C1C(c1cccc(O)c1)C1C(=O)N(c2ccc(C)c(C)c2)N=C1C (configuration not stated)	70.4*	4.6	13.4	37.0*	61.2*	78.3*	36.7*
Cc1ccc(C2CC(=O)N3CN(c4ccc(Br)cc4)CSC3=C2C#N)o1 (configuration not stated)	63.2*	-6.0	0.8	42.8*	-3.8	48.6*	17.9*
CCOC(=O)c1c(-c2ccc(C)cc2)csc1NC(=O)/C(C#N)=C/c1ccc(O)c(OC)c1	37.3*	20.2*	-4.6	58.7*	41.1	73.8*	48.3*
CCc1nnc(NS(=O)(=O)c2ccc(NC(=S)NC(=O)/C=C/c3ccc(F)cc3)cc2)s1	85.3*	8.0	2.1	30.7*	50.7*	85.6*	59.5*
COc1ccc(-c2nnn3c2C2c4cc(-c5cccc(F)c5)ccc4CCN2C(=O)C3)cc1 (configuration not stated)	5.7	.	.	.	.	.	.
COc1ccc(CN(Cc2ccc(C(=O)O)cc2)C(=S)Nc2cc(C)cc(C)c2)cc1OC	4.3	0.5	-5.9	9.0	.	.	.
COc1ccc(OC)c(/C=C/C(=O)OCC(=O)Nc2nnc(-c3ccccc3)o2)c1	45.4*	-8.6	-0.9	43.7*	60.2*	41.2*	15.2*
COc1ccc(S[C@]2(C(=O)N(C)C)CC(=O)N(c3ccc(Cl)cc3)[C@@H]2c2ccc(OC)cc2)cc1	3.9	.	.	.	.	.	.
Cc1ccc(Nc2nnc(SCC(O)=C(C#N)c3nc4ccccc4[nH]3)s2)c(C)c1	57.5*	0.1	2.9	30.5*	60.1*	44.8*	20.9*
CCc1nnc(NS(=O)(=O)c2ccc(N=Cc3c(C)[nH]n(-c4ccc(C)c(C)c4)c3=O)cc2)s1	55.4*	2.8	0.8	37.3*	55.2*	84.6*	57.4*
N#C/C(=C(/O)CN1CCN(c2ccccc2F)CC1)c1nc(-c2ccccc2)cs1	58.2*	-0.5	-1.1	31.3*	25.4	49.5*	16.2*
CSc1nc(SCC(=O)O)c2sc3nc(-c4ccccc4)c4c(c3c2n1)CCC4	39.2*	0.5	40.3	28.3*	-0.3	63.4*	37.6*
Cc1ccc(S(=O)(=O)Nc2ccc3c(c2)C(=O)N([C@H](C)CO)C[C@H](C)[C@@H](CN(C)C(=O)NC2CCCCC2)OCCCC[C@@H](C)O3)cc1	7.3	.	7.3	12.8	.	.	.
N#C/C(=C/c1ccc(N2CCCCC2)o1)C(=O)Nc1ccc2ccccc2c1	-21.7	0.3	-45.9	19.7	.	.	.
Cc1ccc(S(=O)(=O)c2nnn3c2nc(N2CCOCC2)c2ccccc23)cc1	4.3	0.5	36.7	4.7	.	.	.
COC(=O)c1cc(C2(c3c[nH]c4ccccc34)CCN(C(=O)OC(C)(C)C)CC2)n2ccccc12	11.0	.	.	.	.	.	.
Cc1ccc([C@@H]2CC=C(C(=O)O)[C@H](c3ccc(F)cc3)N2S(=O)(=O)c2ccccc2C)cc1	69.7*	-1.7	-1.8	41.9*	35.6	60.2*	23.0*
O=c1[nH]c2ccccc2nc1/C=C/c1ccccc1	3.1	0.9	4.2	10.0	.	.	.
O=C(COc1ccccc1/C=C1/NC(=O)NC1=O)Nc1ccccc1	1.0	-4.2	-4.2	9.0	.	.	.
O=C(N/N=C/c1cccc(F)c1)c1cc(-c2ccco2)nc2ccccc12	45.2*	-2.1	-3.2	52.5*	81.0*	40.8*	26.2*
SMILES	rCAG RNA binder	NR3A LBD binder	FAS TE block	NadD inh	NadD inh conf	rCAG binder conf	dCAG dye counter
O=C(Nc1ccc(S(=O)(=O)Nc2ccccn2)cc1)c1ccc(Cl)cc1Cl	3.5	-0.7	0.1	-0.3	.	.	.
COc1ccccc1NS(=O)(=O)c1ccc(C(=O)N2CCCCCCC2)cc1	0.2	-1.2	3.9	-5.3	.	.	.
NN=C1c2ccccc2C(=O)C1C(=O)C(c1ccccc1)c1ccccc1 (configuration not stated)	44.6*	12.5*	9.9	29.5*	50.0*	44.0*	27.8*
CCC(C)c1ccc(C2C3=C(Nc4nc(N)[nH]c(=O)c42)c2ccccc2C3=O)cc1 (configuration not stated)	43.2*	3.4	0.7	37.1*	11.1	47.1*	29.4*
CCc1nnc(NC(=O)c2cc(-c3ccco3)nc3ccccc23)s1	36.3*	1.5	3.0	80.9*	43.5	23.1	16.2*
COc1cccc(/C=C2/Sc3ccc(C(=O)NC4CC4)cc3NC2=O)c1	0.2	.	.	.	.	.	.
CC1=C(C(=O)Nc2ccccc2)C(c2ccc(C)o2)n2c(s/c(=C\c3ccco3)c2=O)=N1 (configuration not stated)	37.9*	-6.6	17.6	34.1*	3.2	12.1	7.1*
O=[N+]([O-])c1cccc(-c2cc(-c3cc(Br)ccc3O)[nH]n2)c1	36.8*	12.7*	27.5	37.7*	4.4	27.0	16.4*
COc1ccc2c(c1)CCCN2C(=O)C1CCCN(S(=O)(=O)c2cc(OC)ccc2OC)C1 (configuration not stated)	2.2	.	.	.	.	.	.
O=C(/C=C/c1ccc(Br)cc1)NC(=O)c1ccccc1O	27.4	3.5	-2.4	-1.5	.	.	.
Cc1c(C(=O)Nc2ccc(S(=O)(=O)Nc3ncccn3)cc2)oc2ccc(Cl)cc12	4.0	-12.6	-0.1	24.8	.	.	.
COCCn1c(=NC(=O)c2cc(-c3cccs3)nc3ccccc23)sc2cc(S(N)(=O)=O)ccc21	35.9*	28.2*	17.9	51.9*	56.7*	39.1*	18.9*
